The whole screen tested about 16,000 compounds, of which about 4,000 (25%) were called active. Roughly 26% stayed inconclusive and do not appear here. A selection follows. A number with no mark means an inactive call. Calls follow the shape of the dose curve; as a rule, active = well fitted curve in the direction sought with a large enough effect; inconclusive = small, poorly fitted or top-dose-only effect, or effect the other way; inactive = no such curve, though single readings can be large or run the other way.
Biological target: Cytochrome P450 2C9 (Homo sapiens) (UniProt P11712)
Assay: Cytochrome panel assay with activity outcomes
Conditions: recombinant CYP, pro-luciferin dealkylation, luminescence, p450-cyp2c9; series mostly up to 57.1 µM; activity, negative = inhibition: at the top concentration
% is scaled to controls: 0 for no effect and ±100 for the full control effect.

Cytochrome P450 2C9 (Homo sapiens), sequence (P11712 whole entry, looked up): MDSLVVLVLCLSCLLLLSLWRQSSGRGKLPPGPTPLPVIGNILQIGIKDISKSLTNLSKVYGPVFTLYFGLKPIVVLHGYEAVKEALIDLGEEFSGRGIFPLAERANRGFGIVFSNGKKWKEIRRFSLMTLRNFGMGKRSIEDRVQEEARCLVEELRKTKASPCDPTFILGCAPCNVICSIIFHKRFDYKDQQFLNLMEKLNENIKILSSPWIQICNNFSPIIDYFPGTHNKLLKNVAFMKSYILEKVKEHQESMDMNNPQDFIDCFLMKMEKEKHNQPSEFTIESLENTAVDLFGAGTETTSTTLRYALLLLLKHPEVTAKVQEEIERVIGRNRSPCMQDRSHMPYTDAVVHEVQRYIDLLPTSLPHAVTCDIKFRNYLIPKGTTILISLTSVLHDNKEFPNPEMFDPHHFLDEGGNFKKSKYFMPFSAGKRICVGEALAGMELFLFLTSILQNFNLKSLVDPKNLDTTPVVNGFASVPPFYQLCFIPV

| SMILES | activity, negative = inhibition | AC50 |
| --- | --- | --- |
| COc1ccc(-c2nc3cnc(N4CCOCC4)nc3n(CCc3ccccc3)c2=O)cc1 | -27.3% |  |
| Clc1ccc(COn2c(-c3ccccc3)nc3ccccc32)cc1 |  | 10 µM (active) |
| O=C1/C(=C/c2ccccc2)[C@@H](NC2CCCCC2)c2ccccc21 |  | 3.98 µM (active) |
| CCOc1ccc(CC(=O)Nc2sc(Cc3ccccc3)c(C)c2C(N)=O)cc1OCC | -18.4% |  |
| COc1cccc(CNCCNC(=O)c2nonc2N)c1 | -25.2% |  |
| Cc1noc(C)c1-c1nccc(N(C)Cc2ccco2)n1 | 10.6% [at 2.29 µM] |  |
| N#Cc1cccc(NC(=O)N2CC3(CCN(C(=O)c4cc(C(F)(F)F)cc(C(F)(F)F)c4)CC3)C2)c1 |  | 12.6 µM (active) |
| Cc1ccc(C)c(-c2cc(C(=O)NCc3cccs3)c3ccccc3n2)c1 |  | 1.26 µM (active) |
| Cc1cc(C)c(C)c(S(=O)(=O)ON2C(=O)c3ccccc3C2=O)c1C | 14% |  |
| O=C1[C@@H]2[C@@H](C(=O)N1c1ccc(OCc3ccccc3)cc1)[C@@H]1c3ccccc3[C@@H]2[n+]2ccccc21 | 0.978% [at 11.4 µM] |  |
| CCOC(=O)N1CCN(C(=O)c2cc(-c3ccc(F)cc3)[nH]c2C)CC1 | -40% |  |
| COC(=O)Cn1nc(-c2ccccc2)n(-c2ccccc2)c1=S | -24.6% |  |
| CCc1cc2c(nc1CC)CCN(CC/C(C)=N/OC[C@@H](C)[C@H](OCc1ccccc1)C(C)C)C2 | -5.74% [at 11.4 µM] |  |
| Cc1ccc(SC(C)C(=O)NCc2cccnc2)cc1 (stereo unspecified) |  | 8.91 µM (active) |
| O=S(=O)(O)c1ccc2cc(N=Nc3cc(S(=O)(=O)O)c4cccnc4c3O)ccc2c1 | -4.09% [at 11.4 µM] |  |
| COc1ccccc1Cn1nnc2c(=O)[nH]c(C3CCN(C(=O)c4ccc(C)cc4)CC3)nc21 |  | 5.62 µM (active) |
| CCCCSc1nnc(-c2ccc(C)cc2)n1C | 14.8% |  |
| CCn1c(=O)cc(SCC(=O)N2CCN(C(=O)c3ccco3)CC2)c2ccccc21 |  | inactive |
| CN1c2ccccc2Oc2c(c(=O)n(C)c(=O)n2C)C1c1cccc([N+](=O)[O-])c1 (stereo unspecified) |  | 4.47 µM (active) |
| Cc1ccc(Oc2ncc(CN3CCOCC3)s2)cc1 |  | inactive |
| COc1cc2c(cc1OC)C(CCN)=NCC2 | -3.31% [at 11.4 µM] |  |
| Cc1cccc(NC(=O)C2(c3ccccc3)CC2(Cl)Cl)c1 (stereo unspecified) |  | 2 µM (active) |
| CN(C)CCN(c1ccccn1)c1ccccn1 | 0.501% [at 11.4 µM] |  |
| CC(C)(C)c1ccc(OCC(=O)NNC(=O)Cc2cccs2)cc1 | 28.7% |  |
| CCC(C)(C)N=C(NC#N)Nc1cccnc1 | 20.6% |  |
| CC1CCCCN1c1nc(-c2ccncc2)nc2ccccc12 (stereo unspecified) |  | 0.398 µM (active) |

| SMILES | activity, negative = inhibition | AC50 |
| --- | --- | --- |
| COc1ccc(NC(=O)N2CCCC3(CCN(C(=O)c4cccn4C)CC3)C2)cc1 | 6.73% |  |
| Cc1ccc(CCN2CC(C(=O)NC3CCCC3)CC2=O)cc1 (stereo unspecified) | -15.5% |  |
| CC(C)=CCC/C(C)=C/CO/N=C1/C[C@@H](O)[C@@H](O)[C@@H]2[C@@H]3C(=O)N(C[C@@H]4CCCO4)C(=O)[C@H]3CC[C@H]12 | 4.47% [at 11.4 µM] |  |
| COc1ccc(NC(=O)N2CCCC3(CCN(C(=O)c4c(C)noc4C)CC3)C2)cc1 | 16.1% |  |
| COC(=O)c1sccc1NC(=O)c1cc(-c2ccc(C)cc2)nc2ccccc12 |  | 3.98 µM (active) |
| COc1ccccc1CNc1cc(-c2cccnc2)ncn1 | -0.576% [at 2.29 µM] |  |
| CC(=O)OC[C@@H]1O[C@H](CCO/N=C\[C@@H](C)[C@H](OCc2ccccc2)C(C)C)C=C[C@@H]1OC(C)=O | -15.4% [at 11.4 µM] |  |
| C[C@@H]1CCc2cc(F)cc3c(=O)c(C(=O)O)cn1c23 | 17.9% [at 25.6 µM] |  |
| COC(=O)N1CCC2(CC1)CN(C(=O)Nc1ccc(OC)cc1)C2 | -26.8% |  |
| COc1ccc(CNc2ncnc3ccc(-c4c(C)noc4C)cc23)c(OC)c1 | -23.3% [at 2.29 µM] |  |
| CCOC(=O)CSc1n[nH]c(-c2cccnc2)n1 | 0.887% |  |
| O=C(NC1CCCCC1)C(c1cccs1)N(C(=O)C(F)(F)F)c1ccccc1 (stereo unspecified) |  | 1.58 µM (active) |
| Cc1ccccc1NC1=C(C(=O)c2ccccc2)N(C)S(=O)(=O)c2ccccc21 |  | 3.55 µM (active) |
| O=C(c1cc(C(F)(F)F)cc(C(F)(F)F)c1)N1CCC2(CCN(Cc3ccccc3)CC2)CC1 | -0.296% |  |
| CCCC[C@@H]1C[C@H]1C(NC(=O)c1ccco1)c1ccc(C(=O)OC)cc1 (stereo partly specified) |  | 0.794 µM (active) |
| COc1cnc(NS(=O)(=O)c2ccc(N)cc2)nc1 | -9.19% [at 25.6 µM] |  |
| COc1cc2c(c(O)c1OC)C(=O)C(OC)CCC2 (stereo unspecified) | 18.1% |  |
| N#Cc1cccc(-c2cc(NCc3cccnc3)ncn2)c1 | -26.2% [at 2.29 µM] |  |
| COCCCNC(=O)CN(c1ccc(OC)cc1)S(=O)(=O)c1ccc(NC(C)=O)cc1 |  | 11.2 µM (active) |
| COc1ccc2nc(SCC(=O)NN)cc(C)c2c1 | 12.8% |  |
| COCCNc1ncnc2ccc(-c3cccc(NS(C)(=O)=O)c3)cc12 | 16.7% [at 2.29 µM] |  |
| CC(=O)N1CCC2(CC1)CN(Cc1ccccc1)C2 | 17.2% |  |
| O=c1[nH]c(=O)n([C@@H]2C[C@H](O)[C@H](CO)O2)cc1C(F)(F)F | 3.12% [at 25.6 µM] |  |
| CN(C1CCCCC1)S(=O)(=O)c1ccc(NC(=S)NC(=O)c2cccs2)cc1 |  | 0.891 µM (active) |
| c1ccc(Nc2ncncc2-c2ccoc2)cc1 | 4.61% [at 2.29 µM] |  |

Source: PubChem BioAssay AID1851 (National Center for Advancing Translational Sciences (NCATS), 2009)
